Screens (PubChem BioAssay)
The list is not random: actives were taken first. Their share in the collection is about 5.4%.
Mdm2-MdmX inh: disrupts the human Mdm2-MdmX interaction; O15151+Q00987; SaOS-2 split-luciferase Mdm2/MdmX complementation, luminescence; inhibition, % at 8 µM; 330,000 compounds, 3% hits; AID 485346;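 active = inhibition of at least 50% at 8 µM in the primary screen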
Target sequence (O15151 whole entry, looked up): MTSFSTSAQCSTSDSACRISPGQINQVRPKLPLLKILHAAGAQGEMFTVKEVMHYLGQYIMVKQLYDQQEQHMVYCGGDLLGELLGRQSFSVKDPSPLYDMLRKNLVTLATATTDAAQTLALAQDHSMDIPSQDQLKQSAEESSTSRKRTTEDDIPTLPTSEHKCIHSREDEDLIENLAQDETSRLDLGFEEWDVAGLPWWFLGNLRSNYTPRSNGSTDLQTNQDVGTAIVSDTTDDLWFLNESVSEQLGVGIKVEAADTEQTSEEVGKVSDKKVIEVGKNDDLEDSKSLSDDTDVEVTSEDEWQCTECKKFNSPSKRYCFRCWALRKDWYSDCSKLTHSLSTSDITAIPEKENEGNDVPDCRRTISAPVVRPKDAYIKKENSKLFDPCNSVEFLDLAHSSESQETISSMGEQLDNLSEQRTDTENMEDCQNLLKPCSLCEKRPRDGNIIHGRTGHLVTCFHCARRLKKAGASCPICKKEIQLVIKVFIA
Target sequence (Q00987 whole entry, looked up): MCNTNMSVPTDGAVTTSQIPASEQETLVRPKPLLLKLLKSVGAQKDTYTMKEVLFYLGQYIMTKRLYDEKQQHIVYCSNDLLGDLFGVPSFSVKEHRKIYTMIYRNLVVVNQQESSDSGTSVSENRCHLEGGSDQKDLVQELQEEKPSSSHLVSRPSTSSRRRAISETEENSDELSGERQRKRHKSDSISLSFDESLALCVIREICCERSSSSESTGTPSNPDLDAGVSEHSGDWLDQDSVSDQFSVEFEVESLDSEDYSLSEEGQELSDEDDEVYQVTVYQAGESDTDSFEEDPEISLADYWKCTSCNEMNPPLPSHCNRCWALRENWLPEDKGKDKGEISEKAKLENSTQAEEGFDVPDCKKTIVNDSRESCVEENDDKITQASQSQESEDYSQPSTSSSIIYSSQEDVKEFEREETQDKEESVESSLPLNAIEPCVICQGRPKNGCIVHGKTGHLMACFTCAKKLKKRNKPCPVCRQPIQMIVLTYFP
MPTP block: permeability transition pore inhibition. isolated mouse mitochondria, Ca2+ swelling absorbance, 30 min. inhibition, % at 10 µM. 360,000 compounds, 1.4% hits;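 active = inhibition of 50% or more, scaled per plate between neutral and stimulator controls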;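 note: 0% = DMSO wells given calcium and 100% = 1 mM EGTA wells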
SKKanGAS inh: blocks kanamycin growth of S. pyogenes SKKanGAS strain; BacTiter-Glo, 6 h; inhibition, % at 7.5 µM; 300,000 compounds, 1.3% hits;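 active = mean replicate score, as percent of positive control median, at least 50; inconclusive = mean below 50 but one replicate at or above 50; inactive = mean and every replicate below 50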;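 note: strain carries kanamycin resistance gene driven by streptokinase promoter and grows in 40 µg/ml kanamycin; loss of luminescence reflects streptokinase promoter inhibition or plain growth inhibition; 0% = median of DMSO wells and 100% = positive control at its reference dose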
Beta apoptosis: blocks beta cell apoptosis; INS-1E cytokine-induced death, ATP luminescence, 48 h; percent of positive-control rescue, neutral wells zero; protection from apoptosis, % (test concentration not listed); 300,000 compounds, 0.8% hits; AID 435005;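 active = Every replicate reaches about 75%, or at least half do and their mean reaches it too, limit read from the data; inconclusive = At least half of replicates reach the limit but their mean does not; inactive = Under half of replicates reach the limit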;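 note: 0% = cytokine-treated negative control wells and 100% = positive control rescue; higher means more ATP so stronger rescue from cytokine killing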
Calb FLC: affects C. albicans growth with fluconazole. 300,000 compounds, 0.57% hits. AID 1979. C. albicans CaCi-2 (fluconazole-resistant clinical isolate) + fluconazole, Alamar Blue growth, 48 h. growth inhibition, % (no concentration beside the values);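 active = growth inhibition above about 58% in most replicates, limit read from the data, passing the limit was not always enough; inconclusive = exactly half the replicates above a set limit; inactive = most replicates below a set limit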;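 note: all wells also contain fluconazole at 8 µg/ml as a sub-toxic cotreatment; 0% = median of DMSO wells and 100% = median of geldanamycin control wells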
CSC inhib: blocks cancer stem cells; cancer stem cell-like cells viability, luminescence; AID 2717; inhibition, % at 7.5 µM; 300,000 compounds, 1.1% hits; in the data active = inhibition above about 75%; inconclusive = no clear call, values can overlap the other calls; tested in HMLE shEcad cells
Mdm2 MdmX conf: confirmation of human Mdm2/MdmX interaction inhibitors; shares compounds with Mdm2-MdmX inh; 10,000 compounds, 55% hits; AID 489028; inhibition, % at 8 µM; Mdm2-MdmX binding, luminescent assay; in the data active = inhibition above about 40%
FLuc counter: inhibits full-length luciferase, flagging false Mdm2/MdmX hits; shares compounds with Mdm2-MdmX inh; SaOS-2 full-length luciferase counterscreen, luminescence; inhibition, % at 8 µM; 6,200 compounds, 77% hits; AID 504607;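 active = mean inhibition at 8 µM reaching about 37%, which flags the compound as non-specific, limit read from the data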;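 note: p53-null SaOS-2 cells with luciferase driven by a doxycycline-inducible promoter; compound on cells about two nights before reading with doxycycline added after day one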
* hit, by the source's call; u = inconclusive; x = no result given.

SMILES	Mdm2-MdmX inh	MPTP block	SKKanGAS inh	Beta apoptosis	Calb FLC	CSC inhib	Mdm2 MdmX conf	FLuc counter
COc1ccc(CN(C)C(=O)c2ccc(NC(=O)CC3SC(N4CCCC4)=NC3=O)cc2)c(OC)c1OC (stereo unspecified)	12	-1	4	3	1	2	x	x
CCOC(=O)c1sc2nc(C)nc(NCc3ccccc3OC)c2c1C	6	2	14	-9	1	6	x	x
O=c1cc(-c2ccc([N+](=O)[O-])cc2)c2ccc(O)cc2o1	22	0	2	1	6	19	x	x
CCCNC(=O)c1ccccc1NC(=O)c1ccc2c(c1)NC(=O)C(C)S2 (stereo unspecified)	53*	0	u	x	10	45	68*	72*
CCC(O)CNC(=O)NC(=C(Cl)Cl)c1ccc(C)c(F)c1 (stereo unspecified)	77*	1	1	-4	u	14	36	38*
CCOC(=O)C1(C)CCCCN1C(=O)c1ccnc(Cl)c1 (stereo unspecified)	x	0	x	x	x	x	x	x
O=[N+]([O-])c1ccc(N2CCN(S(=O)(=O)c3ccc(Cl)cc3)CC2)cc1NCc1cccnc1	17	1	10	-7	8	3	x	x
O=C(CSc1nc(Cc2ccccc2)nc2ccccc12)Nc1nc2c(s1)CCCC2	-17	-1	19	x	-19	x	x	x
O=C(O)c1ccccc1C(=O)NNc1ccc(F)cc1F	11	0	1	2	-43	11	x	x
CCc1ccc2c(c1)C1(NN=C(c3cccc4ccccc34)S1)C(=O)N2 (stereo unspecified)	78*	0	79*	63	-1	9	75*	30
COC(=O)c1cc(=O)n(Cc2ccco2)c(=Nc2ccc(F)cc2)s1	58*	3	4	-14	4	62	30	x
CN1CCN(C(c2ccc(C(F)(F)F)cc2)c2ccc3cccnc3c2O)CC1 (stereo unspecified)	74*	x	87*	81*	97*	98*	73*	28
CCN(CC)CCCNC(=O)C1CCN(c2ncnc3c2sc2cccc(F)c23)CC1	21	1	-2	6	3	5	x	x
CC(=O)Nc1ccc(CNc2ncnc3ccc(-c4c(C)noc4C)cc23)cc1	88*	2	x	-38	x	16	68*	49*
COc1ccc2cc(CN(Cc3ccco3)Cc3nnnn3C3CCCCC3)c(=O)[nH]c2c1	20	2	6	-18	-17	-3	x	x
CC(C)(C)n1nc(-c2ccc(Cl)cc2)c2c(N)ncnc21	81*	-2	2	-24	-6	-3	63*	38*
COc1cc(-c2nnc3sc(C4CCCCC4)nn23)cc(OC)c1OC	57*	4	-10	9	4	7	27	x
COc1cnc(-c2ccccn2)nc1Oc1ccc(Cl)c2ccccc12	52*	-5	93*	97*	-1	55	39	x
CCn1c(CC(=O)Nc2cccc(OC)c2)nnc1SCC(=O)Nc1nccs1	57*	0	-2	-1	22	-5	54*	59*
Cc1cc2[nH]c(=O)c(=O)[nH]c2cc1S(=O)(=O)N1CCN(c2cccc(C)c2C)CC1	14	-1	2	-1	4	x	x	x
O=C(NC1CCCCC1)C(c1cccs1)N(CCCN1CCOCC1)C(=O)c1ccc(-c2ccccc2)[nH]1 (stereo unspecified)	17	0	-1	0	-5	-9	x	x
CCc1ccc2c(c1)C(c1ccc([N+](=O)[O-])cc1)=NNC(c1ccc(Br)cc1)=N2	18	7	32	6	1	15	x	x
CC(=O)c1ccc(N2CCN(C(=O)CNS(=O)(=O)c3ccc4c(c3)OCCCO4)CC2)c(F)c1	16	0	x	x	x	x	x	x
O=C(c1cc(-c2ccccc2Cl)nc2ccc(Br)cc12)N1CCN(c2ccccn2)CC1	74*	0	12	106*	-9	16	9	x
COc1ccc(COC(=O)c2cc([N+](=O)[O-])ccc2N2CCOCC2)cc1F	72*	1	1	51	7	60	78*	125*
SMILES	Mdm2-MdmX inh	MPTP block	SKKanGAS inh	Beta apoptosis	Calb FLC	CSC inhib	Mdm2 MdmX conf	FLuc counter
CCOc1ccc2nc(NC3=NC(c4ccc(OC)cc4)CC(=O)N3)nc(C)c2c1 (stereo unspecified)	98*	2	5	46	0	76*	39	31
CC1CCN(S(=O)(=O)c2ccc3c(ccn3CCC(=O)N3CCCCC3)c2)CC1	0	-2	3	1	7	-7	x	x
Cc1ccc(-c2cc(-c3ccc(C)o3)nc(N)c2C#N)cc1	0	-2	6	-8	5	2	x	x
Cc1cccc(C(=O)Nc2ccc(C(=O)/C=C/c3ccncc3)cc2)c1	97*	4	2	15	-4	30	11	x
COc1ccc(CNCCC(c2ccc(OC(C)C)cc2)c2ccccc2OC)cc1OC (stereo unspecified)	56*	4	-5	18	3	21	40*	66*
Cc1nn(-c2ccc(Cl)cc2)c(=O)c2ccccc12	-37	0	4	-1	30	14	x	x
Cc1ccc(Cl)cc1NC(=O)NCCN1CCCCC1	9	1	11	-2	16	-9	x	x
O=C(Nc1ccncc1)c1ccccc1F	51*	0	2	1	-1	-2	31	x
CNC[C@@H](CC1CCCCC1)NC[C@H](CC(C)C)NCCc1cccc(C(F)(F)F)c1	99*	5	88*	112*	88*	111*	100*	50*
COc1ccc(C2=Nn3c(nnc3-c3ccccc3Cl)SC2)cc1OC1CCOC1 (stereo unspecified)	63*	0	x	6	x	25	40	63*
COC(=O)C1=C(C)N(CCc2ccccc2)C(=O)C1(NS(=O)(=O)c1ccc(NC(C)=O)cc1)C(F)(F)F (stereo unspecified)	65*	-2	0	-1	3	17	32	59*
COc1ccc(C2c3c(ncn(Cc4ccco4)c3=N)Oc3ccc4ccccc4c32)cc1 (stereo unspecified)	88*	2	11	-3	4	94*	53*	89*
O=C(Nc1ccc(Cl)cc1)Nc1ccc(N2CCC(C(F)(F)F)CC2)nc1	4	26	-1	-1	10	-13	x	x
NNc1nc2sc3c(c2c(=O)n1C1CCCCC1)CCN(Cc1ccccc1)C3	55*	1	10	-7	-4	48	8	x
N#Cc1c(N2CCOCC2)nc(-c2ccco2)c2c1CCCC2	15	-1	-4	0	1	19	x	x
Cc1nonc1NC(=O)CSc1nnnn1-c1ccccc1	-15	0	-2	-8	-1	3	x	x
COc1ccc(C)cc1NC(=O)CN1CCN(S(=O)(=O)c2ccc3ccccc3c2)CC1	12	-1	x	-2	x	-5	x	x
